# Screening data: PubChem, The Scripps Research Institute Molecular Screening Center
# Shown are actives, neighbours in structure and some others; about 3.5% of the full set was active somewhere.
# TEAD-YAP inh: TEAD-YAP interaction inhibition; 640,000 tested, 1.4% active; inhibition, % at 9.12 µM; HEK-TIYL cells, TEAD-Gal4/YAP UAS-luciferase luminescence; in the data active = inhibition above about 32%;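 also: 0% = median of test compound wells and 100% = reference inhibitor wells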
# GPR151 activ: activators of human GPR151 | PathHunter beta-arrestin GPR151 cells, luminescence | 650,000 tested, 1% active | Q8TDV0 | activation, % at 11.2 µM; in the data active = activation above about 4.9%;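 also: 0% = median of compound wells and 100% = cells with positive control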
# MITF inh: inhibitors of human MITF; AID 1259374; 650,000 tested, 0.91% active; inhibition, % at 2.6 µM; AlphaScreen MITF homodimerization, bead proximity signal; in the data active = inhibition above about 50%;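 also: 0% = vehicle wells with protein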
# FBW7 act: human FBW7 E3 ligase activation, primary screen; AID 1259310; Q969H0; normalized activity (activation), % at 26.1 µM; 650,000 tested, 0.13% active; AlphaScreen FBW7–phospho-cyclin E peptide binding, activator screen; in the data active = normalized activity above about 1.9%;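 also: purified mutant Fbw7 with reduced substrate affinity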
# GPR151 confirm: human GPR151 activation, confirmation screen | shares compounds with GPR151 activ | GPR151 PathHunter beta-arrestin cells, luminescence, 90 min; % of EA-reagent control over plate median | activation, % at 11.2 µM | 6,700 tested, under 10 active;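 active = mean percent activation across replicates above the confirmation screen cutoff of 4.91%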
# GPR119 ag: counter-screen for GPR151 activators: effect on human GPR119; shares compounds with GPR151 activ; GPR119 PathHunter beta-arrestin cells, luminescence, 90 min; 0 = compound-well median, 100 = enzyme-acceptor control; activation, % at 11.2 µM; 6,700 tested, 0.3% active;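 active = mean percent activation in the counterscreen above 29.09%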;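 also: counterscreen on off-target GPR119 to flag nonselective hits from the GPR151 activator screen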
# Target sequence (Q8TDV5 whole entry, looked up): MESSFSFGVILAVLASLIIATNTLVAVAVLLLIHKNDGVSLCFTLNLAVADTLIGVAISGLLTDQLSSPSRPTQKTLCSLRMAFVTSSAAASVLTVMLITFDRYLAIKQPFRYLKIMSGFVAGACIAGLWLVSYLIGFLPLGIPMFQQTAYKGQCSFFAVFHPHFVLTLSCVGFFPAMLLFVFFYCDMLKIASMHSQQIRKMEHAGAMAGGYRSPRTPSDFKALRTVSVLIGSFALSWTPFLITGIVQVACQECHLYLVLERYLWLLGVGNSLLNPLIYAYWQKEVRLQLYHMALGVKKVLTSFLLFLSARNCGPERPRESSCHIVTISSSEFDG
# * hit, by the source's call; / = no result shown.
SMILES,TEAD-YAP inh,GPR151 activ,MITF inh,FBW7 act,GPR151 confirm,GPR119 ag
COc1cc([N+](=O)[O-])ccc1NC(=O)c1ccco1,-7,-1,12,0,/,/
COc1cc(/C=N/O)cc(Cl)c1OC,-9,1,-2,0,/,/
CC(=O)NC(c1ccc(C)cc1)c1cc([N+](=O)[O-])c2cccnc2c1O (stereo unspecified),-10,1,31,-1,/,/
CC(C)(C)NS(=O)(=O)c1ccc(NC(=O)COc2ccc(Br)cc2)cc1,1,16*,4,0,1,14
CN1CCN(c2ccc(C(=O)N3CCC[C@@H]4CN(Cc5cccs5)CC[C@H]43)cc2)CC1,-3,0,-4,0,/,/
O=C1C2C(C(=O)N1c1cccc3ccccc13)C1C=CC2C12CC2 (stereo unspecified),-9,-1,18,0,/,/
COc1cccc(Nc2cc(N3CCCC3)c3noc4c3c2C(=O)c2ccccc2-4)c1,4,0,14,0,/,/
COc1ccccc1N1CCN(C(=O)c2cnc(N3CCN(c4ncccn4)CC3)c3ccccc23)CC1,24,5.3*,6,0,2,14
CCOC(=O)N1CCN(S(=O)(=O)c2cc(C(=O)O)ccc2F)CC1,-6,5.8*,1,0,0,13
COc1ccccc1N1CCN(c2ncc(C(=O)N3CCN(c4ccccn4)CC3)c3ccccc23)CC1,1,-1,13,1,/,/
CCOC(=O)c1c(NC(=O)C(C)Sc2nnc(CNC(=O)c3ccco3)n2C)sc2c1CCC2 (stereo unspecified),7,0,-8,0,/,/
COc1ccc(CNC(=O)C2CC(=O)N(c3ccc(F)cc3)C2)cc1 (stereo unspecified),6,0,-1,0,/,/
O=C(Nc1ccc2nsnc2c1)N1CCCCCC1,-42,6.1*,-9,0,0,-4
COc1ccc(-c2ncnn2-c2sc3c(c2C#N)CCCCC3)cc1OC,-1,0,-10,0,/,/
N#Cc1ccc(OCC(=O)OCC(=O)Nc2ncc(Cl)cc2Cl)cc1,0,5.6*,-4,0,0,-8
O=C(COc1ccccc1)Nc1ccc(Cc2ccc(NC(=O)COc3ccccc3)cc2)cc1,5,2,-6,0,/,/
COc1ccc(C(=O)NC(c2ccccc2Cl)c2cc(Cl)c3cccnc3c2O)cc1 (stereo unspecified),8,0,11,0,/,/
COc1ccccc1/C=C/C(=O)c1ccc(O)cc1,-21,-1,-5,0,/,/
O=C(Cc1ccccc1F)N1CCC(c2[nH]ncc2-c2ccncc2)CC1,12,0,14,0,/,/
CCOc1ccc(N(CC(=O)NC(C)(C)C)S(=O)(=O)c2ccc(SC)cc2)cc1,13,22*,3,0,0,-4
CN1C(=O)C(C)(C)c2cc(S(=O)(=O)N3CCC(C(=O)N4CCCCCC4)CC3)ccc21,2,0,-7,1,/,/
CS(=O)(=O)c1ccc(C(=O)OCC(=O)NC2CCCc3ccccc32)cc1[N+](=O)[O-] (stereo unspecified),0,0,-2,0,/,/
O=C(NC1CC1)c1csc(N2CCN(Cc3ccc4c(c3)OCO4)CC2)n1,-8,-1,2,0,/,/
COc1ccc(CCNC(=O)c2cccc(N3CCCC3CO)n2)cc1 (stereo unspecified),46*,8.7*,3,0,0,-7
COc1cccc(Nc2nnc(-c3cc4ccc(O)cc4oc3=O)s2)c1,-3,5.8*,3,0,-1,-15
SMILES,TEAD-YAP inh,GPR151 activ,MITF inh,FBW7 act,GPR151 confirm,GPR119 ag
COc1cc(C(=O)Nc2sc3c(c2C#N)CCC(C)C3)cc(OC)c1OC (stereo unspecified),9,0,9,1,/,/
C=CCN1C(=O)c2oc3ccccc3c(=O)c2C1c1ccccc1 (stereo unspecified),-8,6.4*,-8,0,0,-2
COc1ccc2oc(=O)c(-c3csc(CC#N)n3)cc2c1,-8,0,-1,0,/,/
Cc1cc(C(=O)CSc2nc3ccccc3[nH]2)c(C)n1C1CC1,-71,-1,7,0,/,/
CNCCOc1cccc(OC(C)C)c1,-9,4.9*,34,0,0,-1
CCOC(=O)N1CCC(NC(=O)C2CC23CCN(Cc2nc4ccccc4[nH]2)CC3)CC1 (stereo unspecified),6,1,4,0,/,/
CCOC(=O)c1c(NC(=O)CN2C(=O)c3ccccc3C2=O)sc2c1CCCCC2,5,-1,4,0,/,/
O=C(c1ccc(-n2nnc3ccccc3c2=O)cc1)N1CCc2ccccc2C1,2,6.0*,0,0,-1,-8
CCCc1cc(C(N)=O)c(NC(=O)C2CCCO2)s1 (stereo unspecified),-1,10*,21,0,1,14
CCOC(=O)C1C(=O)CC(C)(O)C(C(=O)OCC)C1c1cccnc1 (stereo unspecified),-9,5.0*,-3,0,0,4
Cc1cc(C)nc(Nc2n[nH]c(COc3ccccc3)n2)n1,-14,5.7*,6,0,-1,-2
O=C(N/N=C/c1cc([N+](=O)[O-])cc(Br)c1O)c1ccc2c(c1)OCCO2,-5,0,17,0,/,/
CC1=NN(C(=O)c2cc(O)cc(O)c2)C(O)(C(F)(F)F)C1 (stereo unspecified),1,1,-4,0,/,/
CCOc1cc(NC(=O)C2CCCO2)c(OCC)cc1NC(C)=O (stereo unspecified),-8,15*,20,0,1,10
COC(=O)NNC(=S)NC(=O)c1ccccc1,14,-1,13,0,/,/
Cc1cc(C)cc(C(=O)Nc2ccc([N+](=O)[O-])cc2C)c1,2,8.9*,-6,0,0,-3
O=C(Nc1cccc(O)c1)c1cc([N+](=O)[O-])ccc1Cl,15,6.4*,-6,0,1,1
COCCN1CCCc2ccc(NS(=O)(=O)c3cc(C)ccc3C)cc21,15,5.2*,-1,0,0,3
CCOC(=O)c1ccccc1NC(=O)CN(c1ccc(F)c(Cl)c1)S(C)(=O)=O,-15,5.2*,0,0,0,10
COC(=O)c1ccccc1NC(=O)CN(c1ccc(F)c(Cl)c1)S(C)(=O)=O,5,13*,8,0,-2,31*
Cc1ccc(Cn2c(SCC(=O)C(C)(C)C)nc3ccsc3c2=O)cc1,-3,5.0*,7,0,1,8
CCOc1ccc2nc(N3CCC(C(=O)N4CCC(C(N)=O)CC4)CC3)sc2c1,19,-1,1,0,/,/
COc1ccccc1Cn1c(SCC(=O)Nc2cccc(C(F)(F)F)c2)nc2ccc(Br)cc2c1=O,3,0,-2,0,/,/
CCCC(CCC(=O)Nc1ccccc1C(=O)O)C(=O)O (stereo unspecified),-10,0,-17,0,/,/
O=C(Nc1ccc(Cl)c(-c2nc3cc(Cl)ccc3o2)c1)c1ccc([N+](=O)[O-])o1,11,7.0*,13,0,1,9
Cc1nn(C)c(C)c1-c1nc(NCCO)c2ncn(-c3ccccc3)c2n1,29,5.2*,3,0,1,-3
